# About 83,000 compounds went through this panel and 20% of them were active in at least one assay; those are over-represented in the sample as a whole.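 The test compound was applied at a single concentration to cells in 96-well plates for 48 hours, and percent growth was recorded.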 Unmarked numbers belong to inactive results. The source made the active and inactive calls.
# Test system: BT-549 breast
# Assay: NCI-60 one-dose screen, 48 h (100 = growth as untreated, 0 = no growth, -100 = all killed)
# Details: 10 µM unless noted
# Description: Growth inhibition of the BT-549 human tumor cell line is measured as a screen for anti-cancer activity. Cells are grown in 96 well plates and exposed to the test compound for 48 hours. Compounds are tested at a single concentration, which is 10^-5 M for most compounds. The reported endpoint is percent growth (GI% or GIPRCNT), where numbers from 0 - 100% represent growth inhibition, and numbers from -100% - 0 represent cell death. For example, a value of 40 represents 60% growth inhibition. A value of 0 means no net growth occurred over the course of the experiment. A value of -40 indicates 40% of cells at the beginning of the experiment died by the end of the experiment. A value of -100 means all cells are dead at the end of the experiment.
# NCI-60 Human Tumor Cell Lines Screen was performed using the standard one-dose NCI protocol, which is described in more detail at https://dtp.cancer.gov/discovery_development/nci-60/default.htm.
# Compounds with GIPRCNT values below 10 were considered active. Activity score was based on GIPRCNT using the following formula: […]
# Score is 0 for GIPRCNT values of 100 or above, 50 for GIPRCNT values of 0, and 100 for GIPRCNT values of -100.
row,Structure (SMILES),growth
1,CN1/C(=C/C=C/c2n(Cc3ccc4ccccc4c3)c(Cl)c(Cl)[n+]2Cc2ccc3ccccc3c2)Oc2ccccc21,-84.8% (active)
2,O=C1C(c2c(O)[nH]c3ncccc23)=Nc2ccccc21,70.6%
3,CCOC(=O)c1c(N)sc2cc(O)ccc12,93.3%
4,COc1cc2c(c(OC)c1OC)C(=O)CC(c1cccc(C(=O)Nc3ccc(Br)cc3)c1)O2 (stereo not given),34%
5,O=C(CSc1nnc(-c2ccc(Cl)c(Cl)c2)n1-c1ccccc1)Nc1ccc(C(=O)/C=C/c2ccc(Cl)cc2)cc1,77.5%
6,O=C1/C(=C/c2cccc(Br)c2)COc2ccc(O)c(O)c21,-19.2% (active)
7,CN(C)CC1C(=O)O[C@H]2[C@H]1CC/C(COC(=O)NCc1ccc(Cn3c(=O)sn(CCCI)c3=O)cc1)=C\CC[C@@]1(C)O[C@@H]21 (stereo not given in full),50.1%
8,CC(=O)O[C@H]1CC[C@@]2(C)C(=CC[C@@H]3[C@@H]2CC[C@]2(C)C(Cl)=C(c4nc5ccc(Cl)cn5c4NC(C)(C)C)C[C@@H]32)C1,105%
9,CC(C)(C#N)c1cc(C(=O)Nc2cc(Nc3ncccc3-c3ncnc4nc[nH]c34)ccc2F)cc(C(F)(F)F)c1,71%
10,FC(F)(F)c1cccc(-c2nnn(Cc3cc(-c4cccc(Cl)c4)no3)n2)c1,97.7%
11,CCCC[N+]1(C)CCN=C1Cc1ccccc1 (stereo not given),123%
12,C=C1/C(=C\C=C2/CCC[C@]3(C)[C@@H]([C@H](C)CCCC(C)(C)O)CC[C@@H]23)C[C@@H](OC(=O)CBr)C[C@@H]1O,-58.1% (active)
13,Nc1ncc(-c2ccc3ncnc(N4CCc5cc(F)c(Cl)cc54)c3c2)cc1C(F)(F)F,14.8%
14,CCOC(=O)/C(=C\c1ccccc1Cl)P(=O)(OCC)OCC,57.6%
15,CNC1=C(Br)C(=O)c2c(C(=O)OC)c(C)nc(C)c2C1=O,104%
16,COC(=O)c1c(C)nc(C)c2c1C(=O)C(Br)=C(NCCCCO)C2=O,91.2%
17,c1ccc(Cn2cc3c(c2)-c2nc(Nc4ccccc4)ncc2CC3)cc1,87.6% [100 µM]
18,CN(C)c1ccc(Cc2cc(-c3ccccc3)nn(C/C(=N/O)c3ccccc3)c2=O)cc1,61.2%
19,CNC1=C([N+](=O)[O-])C(c2ccc(OC)cc2)C(C#N)=C(c2ccc[nH]2)O1 (stereo not given),101%
20,COc1ccc(-n2c(=O)n(-c3ccc(-c4nc5ccc(F)cc5s4)cc3)c(=O)c3cccnc32)cc1,99.7%

row,Structure (SMILES),growth
1,CCCCC#Cc1c(I)n(C2OC(CO[Si](C)(C)C(C)(C)C)C3OC(C)(C)OC32)c(=O)[nH]c1=O (stereo not given),99.2%
2,CCN(CC)c1ccc(/C=N/NC(=O)c2ccccc2Nc2ccnc(C(F)(F)F)c2)c(O)c1,38.5%
3,COc1cc2cc(Oc3ccc(NC(=O)Nc4ccc(Cl)c(Cl)c4)cc3)c(C)nc2cc1OCCN1CCCCC1,88.1%
4,CC1=NN(c2cccc(Cl)c2)C(=O)/C1=C\C=C\c1ccccc1,78.4%
5,COC(=O)c1nc(-c2ccccc2)oc1S(=O)(=O)NCC(c1ccc(Cl)cc1)N1CCCCC1 (stereo not given),55.8%
6,CC(=O)Cc1nsc(NC(=O)c2cc(-c3cc(Cl)ccc3Cl)oc2C)n1,102%
7,CCCCCC(C)(O)C(C(=O)O)c1ccccc1 (stereo not given),101%
8,C#Cc1cccc(Nc2ncnc3ccc(-c4cnc(Cl)c(NS(C)(=O)=O)c4)cc23)c1,-35.4% (active)
9,Clc1ccc(C2=Nn3c(nnc3-c3cc(Cl)cc(Cl)c3Cl)SC2)cc1,31.4%
10,C#CCOc1cccc(Nc2c(Cl)c(CCl)nc3ccc(Oc4ccccc4)cc23)c1,15.8%
11,CNc1nc2ncc(-c3c(C)noc3C)cc2n1Cc1ccccc1,60.2%
12,O=C1CCc2c(sc3[nH]c(=S)n(-c4cc(C(F)(F)F)cc(C(F)(F)F)c4)c(=O)c23)C1,3.75% (active)
13,COc1ccc(C(=O)/C=C/c2ccc(Cl)cc2)cc1S(N)(=O)=O,12.2%
14,CC/C(=C(/c1ccc(Cl)cc1)c1ccc(OCCN2CCCCCC2)cc1)c1ccccc1,114%
15,Cn1ccnc1C(=O)/C=C/c1ccc(C(=O)Nc2ccccc2F)cc1,-13.2% (active)
16,CC/C(=C(/c1ccc(Cl)cc1)c1ccc(OCCN2CCCC2)cc1)c1ccccc1,77.8%
17,Cc1ccc(Nc2nc(N)nc(N)c2N=O)cc1Cl,98.7%
18,COc1ccc(-c2ccc(-c3ccc(C(=N)N)o3)o2)cc1,59.6%
19,COc1ccc(NC(=O)c2ccc(NC3=C(c4ccc(Cl)cc4)C(=O)NC3=O)cc2)cc1,82.1%
20,COc1cccc(C2C(C#N)=C(N)Oc3c2ccc2ccccc32)c1 (stereo not given),28.3%

# Source: PubChem BioAssay (NCI)
